Measurements taken from PubChem BioAssay (NCATS).
Inconclusive results are not listed. Entries that show only a call come without a potency. The source made the active and inactive calls. Unless noted, calls follow the shape of the dose curve; as a rule, active = well fitted curve in the direction sought with a large enough effect; inconclusive = small, poorly fitted or top-dose-only effect, or another doubt; inactive = no such curve, though single readings can be large; an effect the other way counts as inactive or inconclusive.

Columns and labels:
[1] = A High-Content qHTS Against Drug Library for the Identification of Small Molecules that Inhibit DYT1 Early Onset Primary Dystonia-Associated Cell Pathology (AID 1645839; calls by dose curve); settings: HEK293 Flp-In EGFP-delE TorsinA, punctate imaging, 48 h; series mostly up to 46.1 µM
In short: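 Induced EGFP-delE TorsinA cells are imaged after 48 h of compound treatment. Punctate fusion-protein distribution gives the %pathology value, while nuclei counts flag toxicity. Wild-type EGFP-hTOR1A cells define the normal pattern.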

Papain (Carica papaya) = Papain (Carica papaya) (UniProt P00784); experiment: Primary qHTS assay for inhibitors of the protease papain (AID 1645873); settings: papain Z-FR-AMC cleavage, AMC fluorescence; series mostly up to 49.8 µM;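 also: papain turnover of Z-FR-AMC read as the AMC fluorescence gain over 10 min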; also: potency is read from the fitted curve at half-maximal effect
Chain of Papain (Carica papaya) (P00784 whole entry, looked up): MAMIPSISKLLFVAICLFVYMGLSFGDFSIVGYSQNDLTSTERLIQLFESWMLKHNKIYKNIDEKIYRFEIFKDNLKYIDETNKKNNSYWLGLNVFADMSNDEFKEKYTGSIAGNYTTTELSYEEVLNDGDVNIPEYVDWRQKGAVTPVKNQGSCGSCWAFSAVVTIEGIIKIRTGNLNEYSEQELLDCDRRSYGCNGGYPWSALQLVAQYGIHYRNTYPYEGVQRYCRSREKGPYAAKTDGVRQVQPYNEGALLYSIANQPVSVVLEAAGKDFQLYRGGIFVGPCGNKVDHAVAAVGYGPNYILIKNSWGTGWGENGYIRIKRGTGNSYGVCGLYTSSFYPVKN

[2] = Primary qHTS for small molecule stabilizers of the endoplasmic reticulum resident proteome: Secreted ER Calcium Modulated Protein (SERCaMP) assay (AID 1508630); settings: SH-SY5Y GLuc-SERCaMP (Gaussia luciferase released on ER calcium loss) secretion, thapsigargin, luminescence; series mostly up to 38.4 µM
In short: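 The SH-SY5Y reporter protocol was run at 3 concentrations up to 38.3 uM (primary) or 11 concentrations (follow-up): 16 h compound, 100 nM thapsigargin for 4 h, then extracellular luciferase luminescence.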

[3] = target: Cytochrome P450 2D6 (Homo sapiens) (UniProt P10635); experiment: Cytochrome P450 family 2 subfamily D member 6 (CYP2D6) small molecule antagonists: luciferase biochemical (cell-free) qHTS assay (AID 1645840; active = well fitted curve in the direction sought with a large enough effect in the repeat runs; an effect the other way counts as inactive or inconclusive; also: nearly all actives have a fitted effect of over 55% in size); settings: P450-Glo CYP2D6 enzyme, luciferin luminescence, 1 h; series mostly up to 57.4 µM
Chain of Cytochrome P450 2D6 (Homo sapiens) (P10635 whole entry, looked up): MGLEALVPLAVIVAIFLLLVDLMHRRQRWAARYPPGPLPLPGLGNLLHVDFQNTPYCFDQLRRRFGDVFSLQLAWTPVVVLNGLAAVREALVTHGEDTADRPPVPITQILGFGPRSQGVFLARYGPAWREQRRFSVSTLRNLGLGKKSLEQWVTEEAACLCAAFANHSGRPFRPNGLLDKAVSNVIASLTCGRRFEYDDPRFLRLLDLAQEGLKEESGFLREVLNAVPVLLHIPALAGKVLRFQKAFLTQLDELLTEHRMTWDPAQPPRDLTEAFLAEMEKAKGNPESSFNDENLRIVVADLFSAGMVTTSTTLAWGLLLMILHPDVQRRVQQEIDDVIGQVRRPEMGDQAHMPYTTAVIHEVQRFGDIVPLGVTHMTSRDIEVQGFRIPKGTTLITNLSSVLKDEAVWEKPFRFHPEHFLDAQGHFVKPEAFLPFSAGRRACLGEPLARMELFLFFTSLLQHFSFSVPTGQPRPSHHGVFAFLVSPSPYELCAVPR
In short: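 P450-Glo CYP2D6 system: proluciferin substrate converted by enzyme to luciferin, read by luminescence proportional to activity. Enzyme-substrate mix with compound 10 min at room temperature, then NADPH regeneration 1 h before detection reagent.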

[4] = target: Cytochrome P450 2C9 (Homo sapiens) (UniProt P11712); experiment: Cytochrome P450 family 2 subfamily C member 9 (CYP2C9) small molecule antagonists: luciferase biochemical (cell-free) qHTS assay (AID 1645842; active = well fitted curve in the direction sought with a large enough effect in the repeat runs; an effect the other way counts as inactive or inconclusive; also: nearly all actives have a fitted effect of over 55% in size); settings: P450-Glo CYP2C9 enzyme assay, luciferin luminescence; series mostly up to 57.4 µM
Chain of Cytochrome P450 2C9 (Homo sapiens) (P11712 whole entry, looked up): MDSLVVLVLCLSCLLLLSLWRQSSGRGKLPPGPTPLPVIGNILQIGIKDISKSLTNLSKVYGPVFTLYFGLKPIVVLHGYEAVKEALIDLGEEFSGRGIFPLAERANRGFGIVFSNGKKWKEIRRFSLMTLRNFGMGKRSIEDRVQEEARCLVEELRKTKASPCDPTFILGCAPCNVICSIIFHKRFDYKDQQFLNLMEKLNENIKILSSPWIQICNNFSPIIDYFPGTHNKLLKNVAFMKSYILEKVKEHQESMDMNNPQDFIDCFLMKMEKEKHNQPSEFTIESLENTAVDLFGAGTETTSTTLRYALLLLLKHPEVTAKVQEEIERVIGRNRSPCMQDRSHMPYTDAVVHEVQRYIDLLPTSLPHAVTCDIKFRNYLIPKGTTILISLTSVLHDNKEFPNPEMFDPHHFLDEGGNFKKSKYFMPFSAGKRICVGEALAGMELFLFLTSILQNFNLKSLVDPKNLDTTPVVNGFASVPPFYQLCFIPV
In short: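 P450-Glo CYP2C9 system: proluciferin substrate with enzyme in mix containing 0.4% BSA, 10 min at room temperature, then NADPH regeneration solution added and incubated 1 h at 37C. Detection reagent stopped reaction; luminescence read after 20 min as RLU.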

SMILES	Potency [1]	Potency (Papain (Carica papaya))	Potency [2]	Potency [3]	Potency [4]
Cc1cnc(C(=O)NCCc2ccc(S(=O)(=O)NC(=O)NC3CCCCC3)cc2)cn1	inactive	inactive	–	–	–
NC(CO)C(=O)NNCc1ccc(O)c(O)c1O (stereo not given)	inactive	inactive	inactive	–	–
COc1cc2nc(N3CCN(C(=O)C4COc5ccccc5O4)CC3)nc(N)c2cc1OC (stereo not given)	–	25.1 µM (active)	inactive	inactive	inactive
CN1CCN(C2=Nc3cc(Cl)ccc3Nc3ccccc32)CC1	–	inactive	–	–	–
